# Assay results taken from PubChem BioAssay AID1159580 (chemical genetic matrix, 2015).
# In all, about 5,500 compounds went through this assay and about 2,000 (36%) were called active. Not shown: some 18% with an inconclusive outcome. The list shows a part of the results. Unmarked numbers belong to inactive results. No stated cut-off is given here; in the data, active means normalized growth mostly below about 0.91 (no sharp cut-off); inconclusive means no clear call, values can overlap the other calls; inactive means mostly above about 0.92.
# Experiment: chemical genetic growth profiling, strain panel (AID 1159580);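 further: tested at 20 µM; growth read once vehicle control cultures reached saturation at 30 °C; 1 = growth at the plate median or of vehicle wells; lower values mean less growth of the strain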
# Conditions: growth OD
# [1] = S. cerevisiae deletion strains, locus YAL013W, strain DEP1, hits give low values
# [2] = S. cerevisiae deletion strains, locus YBR229C, strain ROT2, hits give low values
# [3] = S. cerevisiae deletion strains, locus YCL061C, strain MRC1, hits give low values
# [4] = S. cerevisiae deletion strains, locus YDL101C, strain DUN1, hits give low values
# [5] = S. cerevisiae deletion strains, locus YDR150W, strain NUM1, hits give low values
# [6] = S. cerevisiae deletion strains, locus YEL061C, strain CIN8, hits give low values
# [7] = S. cerevisiae deletion strains, locus YGR078C, strain PAC10, hits give low values
# [8] = S. cerevisiae deletion strains, locus YHR030C, strain SLT2, hits give low values
# [9] = S. cerevisiae deletion strains, locus YHR087W, strain rtc3, hits give low values
# [10] = S. cerevisiae deletion strains, locus YJL187C, strain SWE1, hits give low values
# [11] = S. cerevisiae deletion strains, locus YJR043C, strain POL32, hits give low values
# [12] = S. cerevisiae deletion strains, locus YJR075W, strain HOC1, hits give low values
# [13] = S. cerevisiae deletion strains, locus YLR039C, strain RIC1, hits give low values
# [14] = S. cerevisiae deletion strains, locus YLR058C, strain SHM2 (second series), hits give low values
# [15] = S. cerevisiae deletion strains, locus YLR085C, strain ARP6, hits give low values
# [16] = S. cerevisiae deletion strains, locus YLR262C, strain YPT6, hits give low values
# [17] = S. cerevisiae deletion strains, locus YML094W, strain GIM5, hits give low values
# [18] = S. cerevisiae deletion strains, locus YMR219W, strain ESC1, hits give low values
# [19] = S. cerevisiae deletion strains, locus YMR263W, strain SAP30, hits give low values
# [20] = S. cerevisiae deletion strains, locus YNL153C, strain GIM3, hits give low values
# [21] = S. cerevisiae deletion strains, locus YNL298W, strain CLA4 (second series), hits give low values
# [22] = S. cerevisiae deletion strains, locus YNL322C, strain KRE1, hits give low values
# [23] = S. cerevisiae deletion strains, locus YNR030W, strain Alg12, hits give low values
# [24] = S. cerevisiae deletion strains, locus YOL006C, strain TOP1, hits give low values
# [25] = S. cerevisiae deletion strains, locus YPL055C, strain LGE1, hits give low values
# [26] = S. cerevisiae deletion strains, locus YPL241C, strain CIN2, hits give low values
# [27] = S. cerevisiae deletion strains, locus YPR135W, strain CTF4, hits give low values
# [28] = S. cerevisiae strains, strain wild type, hits give low values
structure (smiles),measurement,setting,value
N#CCCN(CC1CCCO1)C(=S)Nc1cc(C(F)(F)F)cc(C(F)(F)F)c1 (stereo not given),normalized growth,[1],1.01
same,normalized growth,[2],0.965
same,normalized growth,[3],0.994
same,normalized growth,[4],0.991
same,normalized growth,"S. cerevisiae deletion strains, locus YDL134C, strain PPH21, hits give low values",0.95
same,normalized growth,[5],0.953
same,normalized growth,[6],0.982
same,normalized growth,[7],0.985
same,normalized growth,[8],0.882
same,normalized growth,[9],0.979
same,normalized growth,[10],1
same,normalized growth,[11],0.938
same,normalized growth,[12],0.918
same,normalized growth,"S. cerevisiae deletion strains, locus YKL190W, strain CNB1, hits give low values",1.02
same,normalized growth,[13],0.86
same,normalized growth,[14],1.01
same,normalized growth,[15],0.85
same,normalized growth,[16],0.908
same,normalized growth,[17],0.888
same,normalized growth,[18],0.996
same,normalized growth,[19],0.978
same,normalized growth,[20],1
same,normalized growth,[21],0.985
same,normalized growth,[22],1
same,normalized growth,[23],0.829 (active)
same,normalized growth,[24],0.903
same,normalized growth,[25],0.866
same,normalized growth,[26],0.797 (active)
same,normalized growth,[27],0.827
same,normalized growth,[28],1.02
O=C(NCc1ccc(Cl)c(Cl)c1)c1cccnc1OCC(F)(F)F,normalized growth,"S. cerevisiae deletion strains, locus YAR019C, strain CDC15, hits give low values",0.956
same,normalized growth,"S. cerevisiae deletion strains, locus YBL105C, strain PKC1, hits give low values",0.951
same,normalized growth,"S. cerevisiae deletion strains, locus YBR135W, strain CKS1, hits give low values",0.947
same,normalized growth,"S. cerevisiae deletion strains, locus YBR136W, strain MEC1, hits give low values",0.97
same,normalized growth,"S. cerevisiae deletion strains, locus YBR160W, strain CDC28, hits give low values",0.961
same,normalized growth,"S. cerevisiae deletion strains, locus YDL017W, strain CDC7, hits give low values",0.955
same,normalized growth,"S. cerevisiae deletion strains, locus YDL028C, strain MPS1, hits give low values",0.97
same,normalized growth,[4],0.958
same,normalized growth,"S. cerevisiae deletion strains, locus YDL108W, strain KIN28, hits give low values",0.947
same,normalized growth,"S. cerevisiae deletion strains, locus YDL132W, strain cdc53, hits give low values",0.952
same,normalized growth,"S. cerevisiae deletion strains, locus YDL214C, strain PRR2, hits give low values",0.971
same,normalized growth,"S. cerevisiae deletion strains, locus YDR052C, strain DBF4, hits give low values",0.971
same,normalized growth,"S. cerevisiae deletion strains, locus YDR054C, strain cdc34, hits give low values",0.958
same,normalized growth,"S. cerevisiae deletion strains, locus YDR226W, strain ADK1, hits give low values",0.967
same,normalized growth,"S. cerevisiae deletion strains, locus YDR477W, strain SNF1, hits give low values",0.974
same,normalized growth,"S. cerevisiae deletion strains, locus YER123W, strain YCK3, hits give low values",0.949
same,normalized growth,"S. cerevisiae deletion strains, locus YER133W, strain GLC7, hits give low values",0.961
same,normalized growth,"S. cerevisiae deletion strains, locus YFL009W, strain cdc4, hits give low values",0.966
same,normalized growth,"S. cerevisiae deletion strains, locus YFL029C, strain CAK1, hits give low values",0.955
same,normalized growth,"S. cerevisiae deletion strains, locus YFR003C, strain YPI1, hits give low values",0.949
same,normalized growth,"S. cerevisiae deletion strains, locus YFR019W, strain FAB1, hits give low values",0.97
same,normalized growth,"S. cerevisiae deletion strains, locus YFR028C, strain CDC14, hits give low values",0.947
same,normalized growth,"S. cerevisiae deletion strains, locus YGR040W, strain KSS1, hits give low values",0.965
same,normalized growth,"S. cerevisiae deletion strains, locus YGR052W, strain FMP48, hits give low values",1.02
same,normalized growth,"S. cerevisiae deletion strains, locus YGR092W, strain DBF2, hits give low values",0.932
same,normalized growth,[8],1.04
same,normalized growth,"S. cerevisiae deletion strains, locus YHR079C, strain IRE1, hits give low values",1.03
same,normalized growth,"S. cerevisiae deletion strains, locus YHR082C, strain KSP1, hits give low values",1.06
same,normalized growth,"S. cerevisiae deletion strains, locus YHR205W, strain SCH9, hits give low values",0.95
same,normalized growth,"S. cerevisiae deletion strains, locus YIL147C, strain SLN1, hits give low values",0.958
same,normalized growth,"S. cerevisiae deletion strains, locus YJL095W, strain BCK1, hits give low values",1.02
same,normalized growth,"S. cerevisiae deletion strains, locus YJL128C, strain PBS2, hits give low values",0.9
same,normalized growth,"S. cerevisiae deletion strains, locus YJL157C, strain FAR1, hits give low values",0.973
same,normalized growth,"S. cerevisiae deletion strains, locus YJR016C, strain ILV3, hits give low values",0.965
same,normalized growth,"S. cerevisiae deletion strains, locus YJR066W, strain TOR1 (second series), hits give low values",0.972
same,normalized growth,"S. cerevisiae deletion strains, locus YJR066W, strain TOR1, hits give low values",1.07
same,normalized growth,"S. cerevisiae deletion strains, locus YKL048C, strain ELM1, hits give low values",0.951
same,normalized growth,"S. cerevisiae deletion strains, locus YKL067W, strain YNK1, hits give low values",0.955
same,normalized growth,"S. cerevisiae deletion strains, locus YKL101W, strain HSL1, hits give low values",0.968
same,normalized growth,"S. cerevisiae deletion strains, locus YKL193C, strain SDS22, hits give low values",0.951
same,normalized growth,"S. cerevisiae deletion strains, locus YKL203C, strain TOR2, hits give low values",1.04
same,normalized growth,"S. cerevisiae deletion strains, locus YLR113W, strain HOG1, hits give low values",0.891
same,normalized growth,"S. cerevisiae deletion strains, locus YLR133W, strain CKI1, hits give low values",0.965
same,normalized growth,"S. cerevisiae deletion strains, locus YLR403W, strain SFP1, hits give low values",0.978
same,normalized growth,"S. cerevisiae deletion strains, locus YML070W, strain DAK1, hits give low values",0.944
same,normalized growth,"S. cerevisiae deletion strains, locus YMR001C, strain CDC5, hits give low values",0.937
same,normalized growth,"S. cerevisiae deletion strains, locus YMR205C, strain PFK2 (second series), hits give low values",0.958
same,normalized growth,"S. cerevisiae deletion strains, locus YMR277W, strain FCP1, hits give low values",0.947
same,normalized growth,"S. cerevisiae deletion strains, locus YNL006W, strain LST8, hits give low values",0.968
same,normalized growth,"S. cerevisiae deletion strains, locus YNL020C, strain ARK1, hits give low values",0.968
same,normalized growth,"S. cerevisiae deletion strains, locus YNL161W, strain CBK1, hits give low values",0.971
same,normalized growth,"S. cerevisiae deletion strains, locus YNL183C, strain NPR1, hits give low values",0.99
same,normalized growth,"S. cerevisiae deletion strains, locus YNL207W, strain RIO2, hits give low values",0.968
same,normalized growth,"S. cerevisiae deletion strains, locus YNL222W, strain SSU72, hits give low values",0.953
same,normalized growth,"S. cerevisiae deletion strains, locus YNL307C, strain MCK1 (second series), hits give low values",0.957
same,normalized growth,"S. cerevisiae deletion strains, locus YOL078W, strain AVO1, hits give low values",0.963
same,normalized growth,"S. cerevisiae deletion strains, locus YOL136C, strain PFK27, hits give low values",0.968
same,normalized growth,"S. cerevisiae deletion strains, locus YOR061W, strain CKA2, hits give low values",0.945
same,normalized growth,"S. cerevisiae deletion strains, locus YOR119C, strain RIO1, hits give low values",1.01
same,normalized growth,"S. cerevisiae deletion strains, locus YOR231W, strain MKK1, hits give low values",1.03
same,normalized growth,"S. cerevisiae deletion strains, locus YOR329C, strain SCD5, hits give low values",0.969
same,normalized growth,"S. cerevisiae deletion strains, locus YPL031C, strain PHO85, hits give low values",0.97
same,normalized growth,"S. cerevisiae deletion strains, locus YPL153C, strain RAD53, hits give low values",0.968
same,normalized growth,"S. cerevisiae deletion strains, locus YPL204W, strain HRR25, hits give low values",0.971
same,normalized growth,"S. cerevisiae deletion strains, locus YPL209C, strain IPL1, hits give low values",0.968
same,normalized growth,"S. cerevisiae deletion strains, locus YPL256C, strain CLN2, hits give low values",0.995
same,normalized growth,"S. cerevisiae deletion strains, locus YPR025C, strain CCL1, hits give low values",0.964
same,normalized growth,"S. cerevisiae deletion strains, locus YPR106W, strain ISR1, hits give low values",0.961
same,normalized growth,"S. cerevisiae deletion strains, locus YPR111W, strain DBF20, hits give low values",0.958
same,normalized growth,"S. cerevisiae deletion strains, strain NNK1, hits give low values",0.959
same,normalized growth,"S. cerevisiae deletion strains, strain TSCII, hits give low values",0.958
CN(C)C=Nc1ncccc1OCc1ccc(Cl)c(Cl)c1,normalized growth,[1],0.973
same,normalized growth,[2],0.989
same,normalized growth,[3],0.945
same,normalized growth,[4],0.951
same,normalized growth,[5],0.851
same,normalized growth,[6],0.951
same,normalized growth,[7],0.964
same,normalized growth,"S. cerevisiae deletion strains, locus YGR229C, strain SMI1, hits give low values",0.967
same,normalized growth,[8],0.47 (active)
same,normalized growth,[9],1.04
same,normalized growth,[10],0.959
same,normalized growth,[11],0.951
same,normalized growth,[12],1
same,normalized growth,[13],1.05
same,normalized growth,[14],1
same,normalized growth,[15],0.722 (active)
same,normalized growth,[16],1.05
same,normalized growth,[17],0.923
same,normalized growth,[18],0.987
same,normalized growth,[19],0.963
same,normalized growth,[20],0.94
same,normalized growth,[21],0.788 (active)
same,normalized growth,[22],0.978
same,normalized growth,[23],0.926
same,normalized growth,[24],0.563 (active)
same,normalized growth,[25],0.995
same,normalized growth,[26],0.888
same,normalized growth,[27],0.756
same,normalized growth,[28],0.878 (active)
